High-throughput results deposited in PubChem BioAssay by National Center for Advancing Translational Sciences (NCATS).
SW480 rerep: inducers of DNA re-replication in SW480 colon cancer cells | Potency, µM (doses to about 46.1 µM), for inactives: at the top dose re-replication activation, most hits filed as activators | AID 624297 | hit rate 1.8% among 340,000 | SW480 DNA re-replication, Hoechst DNA content imaging, 48 h; note: % of control where 0% means no effect; nearly all actives have a fitted effect of over 55% in size
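Quantitative HTS format with DMSO vehicle controls; 48 hr drug incubation at 37 C, then 40 min Hoechst staining and scanning imager measurement at 405 nm excitation.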
MCF10A rerep: DNA re-replication induction in MCF 10a cells; MCF 10A DNA re-replication, Hoechst nuclear intensity, 48 h; Potency, µM (series often up to 46.1 µM), for the others: at the top dose activity, positive = re-replication, most hits filed as activators; hit rate 2.9% among 350,000; AID 624296; note: % of control where 0% means no effect; nearly all actives have a fitted effect of over 50% in size
KB-V1 MDR tox: KB-V1 MDR subline cytotoxicity; KB-V1 MDR cells viability, CellTiter-Glo, 72 h; Potency, µM (titrated, usually from 46.1 µM), actives largely listed as cytotoxic; hit rate 3.4% among 400,000; AID 1347076; note: % is set by controls: 0 for no effect and ±100 for the full control effect; nearly all actives have a fitted effect of over 60% in size
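KB-V1 MDR subline cells in DMEM (phenol-red free, 10% FBS) exposed to compounds in qHTS concentration series for 72 h at 37 degrees C. Viability read by CellTiter-Glo luminescence; concentration-effect curves fitted after normalization and correction.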
KB-3-1 tox: kills parental KB-3-1 adenocarcinoma cells; AID 1347075; KB-3-1 viability, CellTiter-Glo ATP luminescence, 72 h; Potency, µM (doses to about 46.1 µM), actives largely listed as cytotoxic; hit rate 1.4% among 400,000; note: % is set by controls: 0 for no effect and ±100 for the full control effect; nearly all actives have a fitted effect of over 60% in size
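Cytotoxicity measured as CellTiter-Glo luminescence after 72 h at 37 C. Compound titrations were pinned onto drug-naive KB-3-1 parental adenocarcinoma cells grown in DMEM with 10% FBS, and normalized data fitted to concentration-response curves.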
PINK1 expr mod: PINK1 expression modulation; AID 624263; Potency, µM (top dose mostly 76.6 µM), inactives show at the highest dose activation (PINK1 increase), most hits filed as activators; hit rate 0.2% among 410,000; PINK1 immunofluorescence, high-content cytometry, 24 h; active = well fitted activation curve with a large enough effect; inconclusive = small, poorly fitted or top-dose-only effect; cell line not stated here; note: % of control where 0% means no effect; nearly all actives have a fitted effect of over 65% in size
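A stable cell line was treated with compounds at 5 concentrations for 24 hours, with CCCP as control. PINK1 levels and mitochondrial localization were measured by immunofluorescence with mitochondrial, cell and nuclear markers after fixation, read by laser-scanning cytometry.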
* hit, by the source's call; i = inactive; ? = inconclusive; · = not tested or not shown; ! = a repeat was not active; [ ] = another dose, or the depositor's remark. This is a sample that favours compounds with a hit; in the whole collection about 6.7% have one here. Unless noted, calls come from the whole dose curve; as a rule, active = well fitted curve in the direction sought with a large enough effect; inconclusive = small, poorly fitted or top-dose-only effect, or another doubt; inactive = no such curve, though single readings can be large; an effect the other way counts as inactive or inconclusive. Potency is the fitted concentration of half-maximal effect.

SMILES	SW480 rerep	MCF10A rerep	KB-V1 MDR tox	KB-3-1 tox	PINK1 expr mod
Cc1ccc2[nH]c(=O)c(CN(c3cccc(C)c3C)S(=O)(=O)c3ccccc3)cc2c1	21.5%	?	?	6.51µM*	5.1%
CCOC(=O)C1=C(CC)Nc2ccccc2N=C1NC(=O)c1ccc(C)c(S(=O)(=O)N2CCOCC2)c1	7.8%	3.5%	?	i	8.2%
CC(=O)N1CCN(c2ccc(NC(=O)c3ccc([N+](=O)[O-])o3)cc2Cl)CC1	?	3.26µM*	?	?	6.8%
CCc1c(C)c2ccc(OCC(=O)N(C)C)c(C)c2oc1=O	-10.5%	4.2%	10.3µM*	i	5.8%[38.3 µM]
COc1ccccc1/C=C1/SC(=S)N(CCC(=O)Nc2cccnc2)C1=O	-13.4%	-9.6%	i	i	6.8%
CCCOc1ccc(C2c3c(oc4ccccc4c3=O)C(=O)N2c2nnc(C(C)C)s2)cc1 (configuration not stated)	·	·	i	i	0.6%
COc1ccc(NC(=O)C2=C(C)C(=O)OC23CCN(C(C)C)CC3)cc1Cl	·	·	i	i	2.1%
CC(C)(C)Nc1ncnc2sc(-c3ccccc3)cc12	?	18.4µM*	i	?	?
Cc1ccccc1OCC(=O)N/N=C/c1cc2ccccc2nc1Cl	-11.2%	?	?	?	-0.7%
COc1cccc(/C=C(/C(=O)OCC(N)=O)c2ccccc2)c1	-2.5%	-1.1%	?	i	-1.4%
CCC(C)C(NC(=O)CCC(=O)OCC(=O)[C@@]1(O)CCC2[C@@H]3CCC4=CC(=O)C=C[C@]4(C)C3[C@@H](O)C[C@@]21C)C(=O)O (some centres not stated)	-1.4%	-17.5%	i	i	1.8%
COc1ccccc1NC(=O)CN1C(=O)CCSc2ccccc21	·	·	?	i	-0.4%
CC1=NNC(=O)/C1=C\c1cn(-c2ccccc2)nc1-c1ccc(F)cc1	?	4.61µM*	?	i	-2.3%
COC(=O)[C@]1(CC(C)C)N[C@H](c2ccc(-c3cccc(Cl)c3)cc2)[C@@H]2C(=O)N(C)C(=O)[C@@H]21	-1.4%	-7.6%	?	?	0.3%
CC(C)C[C@H]1COc2cc(N(C)CCO)ccc2S(=O)(=O)N1	·	·	?	i	0.2%
NC(=O)c1ncn([C@@H]2O[C@H](CNCc3cccn3-c3ccncc3)[C@@H](O)[C@H]2O)n1	2.5%	3.2%	i	i	0.4%
CCOC(=O)C1CCN(Cc2ccc(O)c3ncccc23)CC1	0.92µM*	4.11µM*	16.4µM*	23.1µM*	25.1µM*
CCC(=O)NC(c1ccc(OC)cc1)c1c(O)ccc2ccccc12 (configuration not stated)	?	20.3%	?	?	7.1%
O=C(c1ccccc1NS(=O)(=O)c1ccccc1)N1CCCCCC1	0.1%	-1.1%	?	i	-0.9%
COc1ccccc1/C=C/C(=O)OCC(=O)Nc1cc(C(F)(F)F)ccc1N1CCOCC1	9.2µM*	?	?	?	5.0%
Cc1ccc(C(OCC(O)CNC(C)c2ccccc2)c2ccccc2)cc1 (configuration not stated)	12.3%	?	?	i	-1.7%
CCN(CC)c1ccc2c(c1)oc(=O)c1c(Cl)cc(=O)oc12	9.2µM*	?	?	?	0.3%
CCn1cc(CNC(=O)CCSc2nc(-c3ccco3)cc(C(F)(F)F)n2)cn1	?	?	4.61µM*	?	6.3%
Cc1ccc(C2=NN(C(=O)CCl)C(c3ccco3)C2)o1 (configuration not stated)	?	20.6µM*	?	?	0.4%
CC(C)CC(=O)N1CCN(S(=O)(=O)c2ccc3ccccc3c2)CC1	3.6%	6.1%	7.31µM*	?	-3.4%
SMILES	SW480 rerep	MCF10A rerep	KB-V1 MDR tox	KB-3-1 tox	PINK1 expr mod
CC(Sc1nnnn1-c1ccc(Cl)cc1)C(=O)NCC(=O)Nc1ccc(F)c(F)c1F (configuration not stated)	1.5%	13.6%	16.4µM*	i	3.2%
COc1ccc(-n2c(C)cc(C(=O)Cn3nc(C(=O)O)c4ccccc4c3=O)c2C)cc1	10.5%	12.5%	14.6µM*	i	2.8%
CC(=O)N1N=C(c2ccco2)CC1c1ccco1 (configuration not stated)	-2.3%	0.7%	i	i	0.8%
COc1ccccc1C(=O)N[C@@H]1c2ccccc2C2(CCN(C(=O)c3ccnn3C)CC2)[C@H]1OC	·	·	·	·	0.4%
CC1OC(COCc2ccccc2)Cc2[nH][nH]c(=O)c21 (configuration not stated)	·	·	i	?	1.0%
CCCCn1nc(NC(=O)CC(C)C)c2cc3cc(OC)ccc3nc21	11.6µM*	14.6µM*	i	i	9.1%
O=C(O)c1ccc(Nc2nc3ccccc3nc2NS(=O)(=O)c2ccc(F)cc2)cc1	-15.2%	23.1µM*	i	i	11.9%
COc1cc(NC(=O)CSc2nc3nc(C)c(Cc4ccc(C)cc4)c(C)n3n2)cc(OC)c1	·	·	i	i	0.3%
C(=N\Nc1nn[nH]n1)/c1ccccc1	?	27.9%	i	i	1.6%[38.3 µM]
O=C(NN=C(Cc1ccccc1)Cc1ccccc1)c1ccccc1O	18.4µM*	11.6%	?	i	0.7%
O=C1/C(=C/c2ccc(C(=O)O)cc2)CCC/C1=C\c1ccc(C(=O)O)cc1	-10.9%	4.6%	i	i	3.5%
COc1ccc(-n2c(=O)c(CCc3ccccc3)nc3cnc(N4CCOCC4)nc32)cc1	·	·	·	·	2.8%
CCN1CCN(c2ccc(NC(=O)c3ccc([N+](=O)[O-])o3)cc2Cl)CC1	1.4%	1.3µM*	?	i	0.7%
COc1ccc(CC(=O)Nc2ccccc2C(=O)N2CCOCC2)cc1OC	0.581µM*	-10.6%	i	i	0.0%
COC(=O)c1cccc(C(=O)Nc2ccc(C)cc2Br)n1	-10.9%	4.6%	14.6µM*	i	4.6%
N#Cc1c(N)n(-c2ccc(N)cc2)c2nc3ccccc3nc12	-94.5%	-3.5%	i	i	0.6%
Cc1ccc([N+](=O)[O-])cc1NC(=S)NC(=O)C(C)(C)C	3.7%	-8.4%	i	i	·
COc1ccc(NC(=O)CSc2nc3ccccc3cc2Cc2ccccc2)cc1	8.6%	27.2%	i	i	11.2µM*
Cc1cccc(-n2c(SCC(=O)Nc3ncc(Cl)cc3Cl)nc3ccccc32)c1	?	15.2%	?	2.91µM*	1.4%
CC(C)N1CCc2c(sc(NC(=O)c3cc(-c4cccs4)nc4ccccc34)c2C(N)=O)C1	?	18.4µM*	i	?	0.6%
Cc1occc1C(=O)NCCN1Cc2ccccc2OC(c2ccccc2F)C1 (configuration not stated)	·	·	·	·	-0.2%
